Measurements as given in article PMC4336329 (PLoS ONE, 2015).
Among all 310,000 compounds or so, about 14,000 (4.5%) showed an effect of 50% or more. The effect is printed as a negative number. This excerpt belongs to a sample that is enriched for strong results.

target: human ether-à-go-go-related gene (hERG) potassium channel (human, UniProt Q12809); assay: primary screen, population patch clamp on CHO cells stably expressing hERG; higher = less effect of the substance
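Note: peak tail current of the secondary pulse compared with the same well before compound.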

Sequence of human ether-à-go-go-related gene (hERG) potassium channel (Q12809 whole entry, looked up): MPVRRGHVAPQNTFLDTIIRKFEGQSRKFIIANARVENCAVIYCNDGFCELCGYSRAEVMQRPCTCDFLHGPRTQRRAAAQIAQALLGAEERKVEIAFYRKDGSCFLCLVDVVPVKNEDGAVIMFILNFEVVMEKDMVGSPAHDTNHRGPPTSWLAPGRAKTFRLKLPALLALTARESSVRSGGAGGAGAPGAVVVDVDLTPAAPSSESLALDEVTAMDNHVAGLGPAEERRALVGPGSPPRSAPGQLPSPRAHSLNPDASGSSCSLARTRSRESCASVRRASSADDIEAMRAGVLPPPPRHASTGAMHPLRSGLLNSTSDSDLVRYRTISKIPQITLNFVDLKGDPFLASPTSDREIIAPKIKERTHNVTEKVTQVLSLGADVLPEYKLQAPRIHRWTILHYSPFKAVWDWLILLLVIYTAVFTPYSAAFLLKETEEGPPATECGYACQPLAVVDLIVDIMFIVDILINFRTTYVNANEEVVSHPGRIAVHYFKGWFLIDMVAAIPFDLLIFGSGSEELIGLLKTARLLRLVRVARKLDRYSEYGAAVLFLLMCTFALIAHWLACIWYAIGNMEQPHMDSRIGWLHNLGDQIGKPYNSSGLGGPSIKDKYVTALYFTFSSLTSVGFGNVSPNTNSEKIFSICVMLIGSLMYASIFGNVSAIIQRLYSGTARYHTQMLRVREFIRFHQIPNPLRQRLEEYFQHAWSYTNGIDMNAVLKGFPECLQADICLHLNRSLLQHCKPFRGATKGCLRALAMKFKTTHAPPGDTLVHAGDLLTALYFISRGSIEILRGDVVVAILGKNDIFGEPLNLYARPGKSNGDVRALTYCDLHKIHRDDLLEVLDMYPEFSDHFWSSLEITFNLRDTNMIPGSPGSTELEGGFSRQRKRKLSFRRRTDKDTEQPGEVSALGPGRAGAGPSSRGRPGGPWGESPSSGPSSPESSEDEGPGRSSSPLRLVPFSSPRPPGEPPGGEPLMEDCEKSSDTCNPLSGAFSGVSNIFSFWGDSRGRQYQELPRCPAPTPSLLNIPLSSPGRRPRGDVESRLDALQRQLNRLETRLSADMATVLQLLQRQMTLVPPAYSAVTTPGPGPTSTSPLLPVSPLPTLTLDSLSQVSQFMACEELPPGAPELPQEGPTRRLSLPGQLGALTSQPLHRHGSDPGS

SMILES	hERG current change (%, negative = inhibition) at 10uM [%]
O=C(NCCO)c1cc2ccccc2c(=O)s1	6.96
CN(C)CCNC(=O)c1cc(Br)ccc1Cl	3.14
COc1cccc2c1Oc1ncccc1N(C(=O)CCC(=O)NCc1ccc(F)cc1)C2	-32.6
CCCCn1c(-c2csc(C(C)C)c2)n[nH]c1=S	20.9
OCCC1CN(Cc2cn[nH]c2C2CCCCC2)CCN1Cc1ccccc1 (centres unmarked)	0.824
COC(=O)c1[nH]c2cc(OC)ccc2c1NC(=O)CCN1CCCC(C)(C)C1	-39.4
Oc1cccc(C2c3[nH]c4ccccc4c3CCN2Cc2cnn(-c3ccccc3)c2)c1 (centres unmarked)	-35.3
C=CCNC(=O)C1CCN(c2ccc(S(=O)(=O)N3CCOCC3)cc2[N+](=O)[O-])CC1	-24
CCCCOC(=O)c1ccc(NC(=O)/C=C/c2cccs2)cc1	-17.1
CN1CCc2nc(SCCOc3ccccc3)c(C#N)cc2C1	-66.3
CCC(=O)Nc1ccc(Cl)c(NC(=O)c2ccc([N+](=O)[O-])cc2)c1	-5.07
COc1ccc(S(=O)(=O)N2CCN(Cc3cc(=O)n4ccccc4n3)CC2)cc1	-31.4
COc1cccc(OC)c1C(=O)Nc1ccc2c(c1)Cc1ccccc1-2	15.5
Cc1oc(-c2ccc(Cl)cc2)nc1CN1CCCC(C(=O)NCc2ccccn2)C1 (centres unmarked)	-67.8
O=C(NNC(=O)c1ccc(S(=O)(=O)N2CCOCC2)cc1)c1ccccc1	17.5
CC(C)C[C@@H](CN=[N+]=[N-])N1CCN(CC(C)C)CCC1=O	-3.55
C/C(Cn1cnc([N+](=O)[O-])n1)=N\NC(=O)c1ccccc1O	8.06
COc1ccc(-c2cc(C3CCN(c4ncccc4[N+](=O)[O-])CC3)[nH]n2)cc1	-5.85
O=C(c1ccc2c(c1)OCO2)C1CCCN(Cc2ccc(F)c(F)c2)C1 (centres unmarked)	-65.4

SMILES	hERG current change (%, negative = inhibition) at 10uM [%]
Cn1cc2cccc([N+](=O)[O-])c2n1	2.69
CCN(C(=O)CSc1nc2ccccc2c(=O)n1CCOC)C1CCS(=O)(=O)C1 (centres unmarked)	-61.2
CCSc1ncnc2c(C#N)c3n(c12)CCCCC3	-23.8
N=c1c(C(=O)NCc2ccc3c(c2)OCO3)cc2c(=O)n3ccccc3nc2n1Cc1cccnc1	-80.4
CC1(C)CC(=O)c2cnc(NCC3CCCO3)nc2C1 (centres unmarked)	7.24
COc1ccc(Nc2c3c(nc4ccccc24)CCC3)cc1.Cl	-70.9
O=C(O)C(=O)O.O=[N+]([O-])c1ccccc1CN1CCN(Cc2c[nH]c3ccccc23)CC1	-24.2
COc1cccc(CN(C)CC(=O)NCc2ccccc2Cl)c1	-5.14
COc1ccc(N2CCN(Cc3nc4c(c(=O)n(C)c(=O)n4C)n3CCc3ccccc3)CC2)cc1	13.5
CN(Cc1ccccc1)C(=O)C1CCCN(Cc2ccc(Cl)cc2)C1.O=C(O)C(=O)O (centres unmarked)	-71
COc1ccc(/C=N/NC(=O)CCn2c3ccccc3c3ccccc32)cc1O	5.18
CCOc1cccc(NC(=O)CSc2nc(C)c3c(c2C#N)CCCC3)c1	0.331
CCNC(=O)N1CCC(n2nccc2NC(=O)CCOc2ccccc2)CC1	9.99
C=CCn1c(SCC(=O)Nc2c(C)cccc2C)nnc1-c1cnccn1	-2.77
Cc1ccc(-c2nc(C#N)c(N3CCC(C)CC3)o2)cc1	17.5
COCCOC(=O)c1c(N)n(Cc2ccc(OC)cc2)c2nc3ccccc3nc12	-75.4
COc1ccc(N2C(=O)NC(=O)/C(=C\c3ccc([N+](=O)[O-])s3)C2=O)cc1	13.3
O=C(NCc1ccco1)C1CCN(c2ccc(S(=O)(=O)N3CCOCC3)cc2[N+](=O)[O-])CC1	-70
CCOC(=O)N1CCN(c2c(N3CCc4ccccc4C3)c(=O)c2=O)CC1	-34.8

SMILES	hERG current change (%, negative = inhibition) at 10uM [%]
CC(C(Sc1ccccc1N)c1ccccc1)[N+](=O)[O-] (centres unmarked)	7.82
COc1ccc(C)cc1NC(=O)CN1C(=O)COc2ccc(S(=O)(=O)N3CCC(C)CC3)cc21	26.3
CNC(=O)NC(=O)COC(=O)c1ccc(-n2c(C)ccc2C)cc1	-7.41
CCOc1ccccc1OCCNC1CCCC1	8.26
CON=C1CCN(c2ncc(C(F)(F)F)cc2Cl)CC1	-5.78
O=C(CSc1nc2ccccc2c(=O)n1CC1CCCO1)NCc1ccccc1 (centres unmarked)	-11
O=C(Cc1ccccc1[N+](=O)[O-])NCc1ccc(Cl)cc1	5.25
Cc1ccc(SCC(=O)Nc2ccc(N3CCOCC3)cc2)c(C)c1	10.5
COc1ccc(CN2CCN(Cc3ccccc3OC)CC2)cc1.O=C(O)C(=O)O	2.68
COc1ccc(CNC(=O)CCc2c(C)nc3cc(-c4ccccc4OC)nn3c2C)cc1	-37.7
CCC1(C)Cc2c(sc3nnn(CC(=O)Nc4ccccc4)c(=O)c23)CO1 (centres unmarked)	-27.3
O=S(=O)(c1ccccc1)c1cnc(-c2ccccc2)nc1N1CCCC1	41.8
Cn1c2ccccc2c2cnn(CC(=O)NCCCN3CCN(c4ccccc4F)CC3)c(=O)c21	-76.3
CCN(CC)CCn1c2c(c(SCC(=O)Nc3ccc(C(C)C)cc3)nc1=O)CCCC2	-68.3
O=C(CSc1nc2c([nH]c3ccccc32)c(=O)n1-c1ccccc1)NCC1CCCO1 (centres unmarked)	3.52
COc1ccc(/C=C2\SC(=O)N(CC(=O)Nc3ccccc3O)C2=O)cc1OC	9.72
CCOC(=O)C1(Cc2ccc(OC)cc2)CCN(C(=O)CCn2cccn2)CC1	-7.25
COC(=O)C1=C(c2ccc(Cl)c(C(F)(F)F)c2)C[C@@H]2CC[C@H]1N2C(=O)NCc1ccc2c(c1)OCO2	-12.9
